A selection: hits, their analogues and other compounds. The true share with any hit is near 21%.
Pf growth 96h – inhibits malaria parasite growth, 96 h | actives 6.9% (n = 320,000) | P. falciparum luciferase reporter growth, 96 h | Potency, µM (doses to about 28.7 µM), without a hit: top-dose activity change, negative = inhibition, most hits filed as inhibitors | AID 504834; note: potency is the fitted concentration of half-maximal effect; % is set by controls: 0 for no effect and ±100 for the full control effect
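Two parasite generations (96 h, 37 C, 5% CO2) of compound exposure in infected erythrocytes (0.05% parasitemia, 2% hematocrit). Luciferase-reporter P. falciparum; decreased luminescence indicates inhibited growth, aimed at apicoplast-acting delayed death.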
Shiga inhibitor – inhibitors of Shiga toxin in Vero cells. AID 2315. actives 9.2% (n = 290,000). Vero cells, Shiga toxin protein synthesis inhibition reporter. inhibition, % at 38.7 µM; in the data active = inhibition mostly above about 28%, no sharp cut-off; inactive = mostly below about 43%; note: 0% is about no effect
NS1 inh – influenza NS1 inhibition; Potency, µM (doses to about 46.1 µM), for the others: at the highest dose activity, positive = more growth; actives 0.4% (n = 270,000); AID 2326; calls by dose curve; note: potency is the fitted concentration of half-maximal effect; actives are rising curves; nearly all actives have a fitted effect of over 50% in size
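OD600 was taken as the measure of yeast growth restored by compound in an NS1-expressing S. cerevisiae strain. Cells had been washed out of glucose medium and diluted 1:100 into galactose -URA medium, pH 6.0.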
Pf growth 48h – inhibits P. falciparum growth in the first generation, 48 h | AID 504832 | P. falciparum luciferase growth in erythrocytes, 48 h | actives 5.9% (n = 310,000) | Potency, µM (highest dose often 28.7 µM), without a hit: at the top dose activity change, negative = inhibition, usual class: inhibitors; note: potency is the fitted concentration of half-maximal effect; % is set by controls: 0 for no effect and ±100 for the full control effect
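A one-generation exposure of luciferase-tagged malaria parasites in RPMI 1640/Albumax erythrocyte culture, 37 C and 5% CO2. Inhibition is inferred from decreased luminescence after adding detection reagent.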
CHX counter – affects cycloheximide protein synthesis inhibition readout, counter-screen; cell reporter, cycloheximide protein synthesis inhibition counterscreen; max response, %; AID 2314; actives 12% (n = 300,000); in the data active = max response mostly above about 13%, no sharp cut-off; inactive = mostly below about 14%; note: read at 38.3 µM for the half of the compounds with a filed dose; 0% is about no effect
An asterisk follows results filed as active; ? = inconclusive; / = no result given. Unless noted, calls come from the whole dose curve; as a rule, active = well fitted inhibition curve with a large enough effect; inconclusive = small, poorly fitted or top-dose-only effect, or another doubt; inactive = no such curve, though single readings can be large or run the other way.

SMILES	Pf growth 96h	Shiga inhibitor	NS1 inh	Pf growth 48h	CHX counter
S=C(c1ccc(-c2ccc(Cl)cc2Cl)o1)N1CCCC1	?	22.5	2.7%	?	17.7*
COc1ccc(/C=N/NC(=O)c2ccc(Cn3cc([N+](=O)[O-])cn3)o2)cc1O	/	10.4	14.0%	18.3%	13.0
Cc1ccc(SCC(=O)OCC(=O)N(CC(C)C)c2c(N)n(Cc3ccccc3)c(=O)[nH]c2=O)c(C)c1	-16.8%	/	/	53.0%	/
COc1ccc(NC(=O)CCN2C(=O)C3CC=CCC3C2=O)cc1S(=O)(=O)N1CCCCC1 (configuration not stated)	-0.6%	/	/	-7.4%	/
Cc1ccc(C)c(OCCCCCn2ccnc2)c1	11.7µM*	9.4	1.0%	14.7µM*	5.4
O=C(c1ccccc1)C(Nc1ccccn1)c1ccccc1 (configuration not stated)	12.3%	14.3	1.1%	7.0%	-2.4
Cc1ccc2c(Cl)c(C(=O)Nc3cccnc3)sc2c1	31.8%	126.4*	-25.5%	16.0%	58.5*
CC(=O)c1ccc(-c2c(C3C4C=CCC(C)C4C(=O)N3Cc3ccccc3)ccc3ccccc23)cc1 (configuration not stated)	/	3.3	/	/	21.3
CC(=O)c1cc(Cl)ccc1OCC(=O)Nc1cccc(S(=O)(=O)N2CCCC2)c1	3.7µM*	/	/	?	/
O=C(c1ccc(OC(F)(F)F)cc1)c1ncc[nH]1	99.5%	65.4*	-2.3%	103.3%	39.0*
CC(=O)c1c(C)[nH]c(C(=O)Nc2ccc(Cl)cc2)c1C	-20.3%	62.3*	-11.5%	?	41.5*
CC(C)c1nnc(NC(=O)C2CCCO2)s1 (configuration not stated)	13.5%	0.8	4.8%	24.5%	13.3
CC(=O)NNc1nc2ccccc2s1	?	9.7	6.5%	31.4%	1.4
CC(C)C(C(=O)O)N1CCS(=O)(=O)CC1 (configuration not stated)	45.4%	9.6	-2.7%	10.6%	10.4
CCN(CC(=O)N1CCOCC1)S(=O)(=O)c1ccc(F)cc1	21.6%	-5.7	18.6%	29.3%	-8.8
COC(=O)C1=C[C@@H](C(=O)OC)[C@H]2C3=C(C(=O)[C@@]2(C)NC(=O)c2ccccc2)[C@H](C)C(C(=O)OC)=C(C(=O)OC)[C@@H]3C1	/	-10.2	/	/	-4.4
Cc1ccccc1OCc1csc(N)n1	43.2%	32.9	6.9%	45.2%	15.9*
c1cnc(SCCOc2cccc3ccccc23)nc1	45.8%	78.6*	-53.3%	/	51.9*
N#Cc1c(C(F)(F)F)cc(-c2cccc(Cl)c2)[nH]c1=O	1.2%	-8.3	-20.8%	-16.5%	5.3
Cc1ccc(C)c(Oc2coc3cc(OCC(=O)Nc4ccccc4C(C)C)ccc3c2=O)c1	7.38µM*	-7.7	29.8%	13.1µM*	-2.7
CCn1cc(C(C)NC(=O)Nc2ccc3c(c2)OCO3)c(C)n1 (configuration not stated)	?	15.9	2.2%	10.4%	5.8
Cc1nn2cc(-c3ccc(Cl)cc3)nc2s1	71.9%	111.8*	-3.1%	271.8%	58.8*
CCOC(=O)C1=C(COC(=O)CCOc2cc(C)ccc2C)NC(=O)NC1C (configuration not stated)	-21.7%	/	/	?	/
Cc1cc(Oc2ccc(C#N)cc2)nc(N2CCOCC2)n1	?	-25.6	-19.8%	-5.3%	-3.9
COc1cccc(/C=C/C(=O)N2CCN(c3ccccn3)CC2)c1	5.0%	19.0	-16.8%	0.9%	18.6
SMILES	Pf growth 96h	Shiga inhibitor	NS1 inh	Pf growth 48h	CHX counter
CCOc1ccc(C2c3[nH]c4ccccc4c3CCN2CCCn2cccn2)cc1 (configuration not stated)	?	11.8	-2.8%	?	-2.3
Cc1ncc(CCl)c2c1OC(C)(C)OC2	-22.2%	14.1	5.0%	7.1%	-0.8
CSc1nsc(SCC(=O)Nc2nc3ccc(C)cc3s2)n1	92.0%	34.0	4.6%	34.4%	20.0*
O=c1c2c3c(sc2ncn1/N=C/c1ccco1)CCCC3	/	75.7*	-14.4%	19.7%	12.3
Cc1ccc(NC(=O)C(C)SCc2nc3sc(C)c(C)c3c(=O)[nH]2)nc1 (configuration not stated)	7.2%	/	/	5.0%	/
N#CCCN1CCN(C(=S)c2ccc(-c3cc(Cl)ccc3Cl)o2)CC1	5.22µM*	-2.1	-29.7%	?	0.6
Cc1csc(NC(=O)c2ccc3nc[nH]c3c2)n1	395.6%	48.6	2.4%	169.2%	52.3*
Cc1cccnc1Nc1nc(-c2ccc(F)cc2)cs1	0.0%	103.1*	-69.5%	72.5%	57.0*
CCOC(=O)Cn1cc(C(=O)c2ccccc2F)c2ccccc21	53.3%	44.8	-11.8%	73.9%	17.2*
CCOc1ccccc1N1CCN(CC(=O)N(C2CCCC2)C2CCS(=O)(=O)C2)CC1 (configuration not stated)	-24.3%	/	/	-4.4%	/
Cc1cccc(S(=O)(=O)N2CCN(Cc3ccc4c(c3)OCO4)CC2)c1	0.738µM*	-8.6	6.7%	16.1%	-2.6
COc1ccc(CCNC(=S)N2CCN(S(=O)(=O)c3ccc(C)cc3)CC2)cc1	2.62µM*	/	/	2.94µM*	/
Cc1ccc(NC(=O)c2ccc(OC(=O)COc3ccc(Cl)c(C)c3)cc2)cc1	3.6%	96.0*	9.4%	234.7%	48.9*
O=C(Nc1ccccc1Cl)c1cccc(NC(=O)C2CCCC2)c1	0.9%	2.4	-42.5%	-16.2%	12.0*
COc1ccccc1N(Cc1ccccc1)S(=O)(=O)c1cccc(C(=O)Nc2cc(C)ccn2)c1	?	58.4*	2.1%	?	43.0*
COc1cccc(/C=N/Nc2cc(N3CCOCC3)ncn2)c1O	134.6%	27.5	-10.7%	0.928µM*	5.9
CN(Cc1ccc(Cl)s1)C(=O)CNC(=O)CNC(=O)c1ccc(Cl)cc1Cl	-8.9%	/	/	?	/
COc1ccc(C(NC(=O)C(C)C)c2ccc3cccnc3c2O)cc1 (configuration not stated)	?	-1.4	-75.8%	?	0.7
COc1cc(C(=O)OCC(=O)N2CCN(C(C)=O)CC2)ccc1OCC(C)C	6.6%	/	/	10.1%	/
CSc1c(CC(=O)Nc2ccccc2Cl)n(Cc2ccccc2)c2ccccc12	?	-5.1	15.1%	?	4.8
CCOc1ccccc1-c1nc(-c2ccc(C)nc2OC)no1	15.4%	92.0*	-45.6%	140.6%	43.7*
CCOc1cccc(Nc2ccc([N+](=O)[O-])cn2)c1	-16.8%	/	-38.5%	72.9%	29.1*
O=c1oc2ccccc2cc1-c1nc2c(s1)CCc1ccccc1-2	10.5%	63.0	12.4%	?	21.5*
COc1ccc(Nc2nc(N)c([N+](=O)[O-])c(NCCO)n2)cc1	-26.7%	34.7	5.1%	-24.6%	10.6
Cc1cc(C)c2nc(NNC(=O)c3ccc(S(=O)(=O)N4CC(C)CC(C)C4)cc3)sc2c1 (configuration not stated)	1.85µM*	11.0	-10.4%	2.62µM*	1.8

Screens from PubChem.
